Assay: S6 kinase pathway phospho-S6 level changes – cell-based, A549, cytoblot, luminescence, serum-stimulated, primary screen (AID 1158);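 further: serum-stimulated A549 lung adenocarcinoma cells; signal is phosphorylated S6 detected by cytoblot immunostaining with HRP secondary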
Details: 5 h, higher = more signal

Row | SMILES | z-score
1 | Cc1cc(C)c(-c2cc([C@H](C)ON=C[C@@H](C)[C@H](OCc3ccccc3)C(C)C)on2)c(C)c1 | -0.408
2 | CC(CCN1CCCCc2nc(C)c(C)cc21)=NO[C@H](C)c1cn([C@@H]2COC[C@H]2O)nn1 | -0.363
3 | COC(=O)[C@H](C)NC(=O)CCC1CC(OC(=O)NCc2ccc3c(c2)OCO3)CC2(CCCC(COC(=O)NCc3ccccc3)O2)O1 (stereo partly drawn) | 0.307
4 | CC(=O)OC[C@H]1O[C@H](C#CCC2CCCCC2)C=C[C@@H]1OC(C)=O | -0.274
5 | CN1CCc2nc(-c3ccccc3)c(-c3ccccc3)cc2C1 | -0.76
6 | CO[C@H]1COC(=O)CCC[C@H](C)[C@H](OC)COC(=O)CC=C[C@@H]1C | 1.18
7 | COCOc1ccc(Br)cc1C(=O)C=Cc1ccc2c(c1)OCO2 | 0.835
8 | CCN1C(=O)[C@H]2[C@H]3[C@H](O)[C@H](O)CC(=NO[C@@H](C)c4cc(-c5c(C)cc(C)cc5C)no4)[C@@H]3CC[C@H]2C1=O | -0.428
9 | C[C@@H](c1ccccc1)N1C(=O)[C@H]2[C@H]3[C@H](O)[C@H](O)CC(=NNC(=O)OCc4ccccc4)[C@@H]3CC[C@H]2C1=O | -0.136
10 | CO[C@H]1COC(=O)CCC[C@H](C)[C@@H](OC)COC(=O)CC=C[C@@H]1C | -0.279
11 | CO[C@H]1COC(=O)CC=C[C@H](C)[C@H](OC)COC(=O)[C@@H](C)NC(=O)CC=C[C@@H]1C | -0.365
12 | CC(CCN1CCCc2nc(C)c(C)cc21)=NOC[C@@H](C)[C@H](OCc1ccccc1)C(C)C | 2
13 | COc1ccc(COC(=O)NN=C2C[C@@H](O)[C@@H](O)[C@@H]3[C@@H]4C(=O)N([C@@H](C)c5ccccc5)C(=O)[C@@H]4CC[C@H]23)cc1 | -0.34
14 | C=C(C)C(=O)OC[C@H]1CN2[C@@H](CC[C@@H](C)[C@@H]2c2ccc(Br)cc2)C(=O)O1 | 0.861
15 | O=C1[C@H]2[C@H]3[C@H](O)[C@H](O)CC(=NOC[C@@H](O)COCc4ccco4)[C@@H]3CC[C@H]2C(=O)N1Cc1ccc2c(c1)OCO2 | 0.236
16 | O=C(NN=C1C[C@@H](O)[C@@H](O)[C@@H]2[C@@H]3C(=O)N(c4ccc(F)cc4F)C(=O)[C@@H]3CC[C@H]12)OCc1ccccc1 | -0.262
17 | CC(=O)OC[C@H]1O[C@H](CC=NOC[C@@H](O)COCc2ccco2)C=C[C@@H]1OC(C)=O | 0.0978

Row | SMILES | z-score
18 | CCN1C(C)=C(C(=O)OC)[C@@H](c2ccccc2)N2C(=O)[C@](O)(C(=O)OC)CC(C(C)=O)=C12 | 0.825
19 | CC(C)CON=C1C[C@@H](O)[C@@H](O)[C@@H]2[C@@H]3C(=O)N([C@@H](C)c4ccccc4)C(=O)[C@@H]3CC[C@@H]12 | -0.691
20 | COC(=O)CC=C1c2ccccc2[C@H](OC)[C@H]1C | -0.882
21 | CC(=O)OC[C@H]1O[C@H](CC=NOC[C@@H](O)[C@H]2O[C@@H]3OC(C)(C)O[C@@H]3[C@H]2O)C=C[C@@H]1OC(C)=O | -0.549
22 | C#CCCCON=C1C[C@@H](O)[C@@H](O)[C@@H]2[C@@H]3C(=O)N(C[C@@H]4CCCO4)C(=O)[C@@H]3CC[C@H]12 | 0.591
23 | CCN1C(=O)[C@H]2[C@H]3[C@H](O)[C@H](O)CC(=NNC(=O)OCc4ccccc4)[C@H]3CC[C@H]2C1=O | -0.18
24 | C[C@@H]1CC[C@H]2C(=O)OC(Cc3ccccc3)CN2[C@H]1c1ccc(Br)cc1 (stereo partly drawn) | -0.0843
25 | CC(C)=NOC(C)CN1CCCCc2nc(C)c(C)cc21 (stereo not drawn) | -0.618
26 | COC(=O)[C@@H]1CC[C@H](C)[C@@H](c2ccc(C)cc2)N1C(=O)c1ccc(C=NOC[C@@H](O)[C@H]2O[C@@H]3OC(C)(C)O[C@@H]3[C@H]2O)cc1 | -0.924
27 | CCOC(=O)[C@H](Cc1ccccc1)NC(=O)CCC1CC(OC(=O)NCc2cccc3ccccc23)CC2(CCCC(COC(=O)NCCc3ccccc3OC)O2)O1 (stereo partly drawn) | -0.352
28 | CON=C[C@@H](OC)[C@H](C)C=CCC(=O)OC | 0.279
29 | O=C(NCCC[N+]1=CC=NC1c1ccccc1)N1CCCc2nc(-c3ccc(Br)cc3)ccc21 (stereo not drawn) | -0.26
30 | COc1cccc([C@H](O)Cn2cc(-c3ccc(CON=C(C)C)cc3)nn2)c1 | -1.07
31 | C=CC[C@@H]1C=C[C@H](Oc2ccc(C)cc2)[C@@H](COC(=O)NCc2cccc3ccccc23)O1 | -0.783
32 | COC(=O)[C@H](C)NC(=O)CCC1CC(OC(=O)NCCc2ccc(F)cc2)CC2(CCCC(COC(=O)NCCOc3ccccc3)O2)O1 (stereo partly drawn) | 0.0246
33 | CO[C@@H](C(C)C)[C@@H](C)C1OC(=O)CC1O (stereo partly drawn) | -0.289
